# According to ChEMBL document CHEMBL4513135, “CO-ADD screening of IQOG CSIS (Spain) compounds”:
# Measured potencies and affinities stand elsewhere.
# Legend:
# Klebsiella pneumoniae = conditions: Concentration 32 ug.mL-1; ASSAY_TEST Inhibition of Bacterial Growth; detection method Absorption (OD600); MEDIA CAMHB; plate type 384well; NBS; CORNING #3640; time 18 hr
# Candida albicans = conditions: 32 ug/mL
# Cryptococcus neoformans = conditions: Concentration 32 ug.mL-1; ASSAY_TEST Inhibition of Fungal Growth; detection method Resazurin; Absorption (OD600-OD570); plate type 384well; NBS; CORNING #3640
Compound,Inhibition (Klebsiella pneumoniae) [%],Inhibition (Candida albicans) [%],Inhibition (Cryptococcus neoformans) [%]
Nc1c2c(nc3nc4ccccc4nc13)CCCC2,-2.37,2.21,-107.03
Cc1ccc(C(O)SNNc2ncnc3c2cnn3-c2ccccc2)cc1 (stereo not given),7.03,2.59,-4.5
CC/C(C)=N/NC(=O)Cc1c[nH]c2ccccc12,0.18,-0.57,-5.32
N#CC1(Br)C(=NBr)Oc2ccc3ccccc3c2C1c1ccc([N+](=O)[O-])cc1 (stereo not given),-0.48,2.19,-71.87
COc1ccc(-c2cc(-c3cc4c(C)cc(C)cc4nc3Cl)cc(=O)[nH]2)cc1,4.51,1.74,0.64
C#CCN(C)c1nc(NCCCC2CCN(Cc3ccccc3)CC2)c(C#N)cc1C#N,-7.79,3.51,-58.85
O=C(Cc1c[nH]c2ccccc12)NN=C1CCCCCC1,-21.31,1.07,-2.54
C=C1CN(C)c2ncc(C#N)c(=N)n21,0.03,0.69,-57.29
CSC1=NC(=Cc2ccccc2)C(=O)N1C,-0.86,3.12,-9.15
CCC(Cc1ccccc1)NNC(=O)c1cc2ccccc2[nH]1 (stereo not given),-8.95,1.13,-1.62
COc1ccc(C=C2N=C(c3ccccc3)OC2=O)cc1,13.35,0.77,-7.5
C#CCNc1cccc(F)n1,9.96,-0.33,-45.04
Cc1ccc(/C=C(\C#N)C(=O)c2ccccc2)cc1,11.17,1.76,-10.05
CCOc1nc2nc(C)c(C=C3CCN(Cc4ccccc4)CC3)cc2c(-c2ccccc2)c1C#N,20.16,2.44,-63.91
NNC(=O)CCc1c[nH]c2ccccc12,5.25,0.67,-3.69
Cc1nn(-c2ccccc2)c2ncnc(NCc3ccccc3)c12,6.27,-0.21,-3.05
COc1cc(C2CC2(N)C(=O)O)ccc1O (stereo not given),3.5,-0.44,-0.8
C#CCN(C)Cc1cc2cc(O)ccc2n1C.Cl,13.12,2.77,-73.69

Compound,Inhibition (Klebsiella pneumoniae) [%],Inhibition (Candida albicans) [%],Inhibition (Cryptococcus neoformans) [%]
CC1(C)OC(=O)C(=Cc2ccc([N+](=O)[O-])cc2)C(=O)O1,18.71,1.46,-6.06
Cc1ccc(/C=N/NC(=O)c2c[nH]c3ccccc23)cc1,10.41,1.17,-0.49
C#CCN(C)c1nc(OC)c(C#N)c(-c2ccccc2)c1C#N,15.23,4.58,-56.39
CCC(CC)NNC(=O)c1c[nH]c2ccccc12.Cl,14.64,1.1,4.78
Clc1ccc(-c2cn3ccccc3n2)cc1,18.54,-1.23,-7.53
N#Cc1cc(C#N)c(NCc2ccccc2)nc1N,-14.3,1.7,5.02
COc1ccc2cc(C3C(C(C)=O)=C(C)Oc4nc5c(c(N)c43)CCCCC5)c(Cl)nc2c1 (stereo not given),0.78,3.71,-8.4
COc1ccc(-c2cc(-c3cc4ccc(F)cc4nc3Cl)cc(=O)[nH]2)cc1,-16.09,1.94,-21.89
N#Cc1cc2c(N)c3c(nc2nc1N1CCCCC1)CCCC3,18.01,1.35,-98.63
CC1Cc2c(Br)nc3nc4c(c(N)c3c2NC1=O)CCCC4 (stereo not given),20.62,-0.9,-91.63
c1ccc(CNc2ncnc3c2cnn3-c2ccccc2)cc1,-0.11,0.45,-6.46
Cn1c(CNNC(=O)Cc2cccc3ccccc23)cc2ccccc21,2.56,-0.25,-2.04
C#CCN(C)Cc1cc2cc(OCCCCC3CCN(Cc4ccccc4)CC3)ccc2n1C.Cl,25.34,2.11,-16.02
c1ccc(Cn2ccc3ccccc32)cc1,13.32,4.28,-3.9
O=C1NC(=S)N/C1=C\c1c[nH]c2ccccc12,4.51,-0.31,-1.8
N#CC1(Br)C(=NBr)Oc2ccc3ccccc3c2C1c1cccc([N+](=O)[O-])c1 (stereo not given),8.04,7.45,-42.61
Cc1nc(Nc2ccccc2)c2cnn(-c3ccccc3)c2n1,17.53,0.68,-5.65
